This is an account of results in PubChem BioAssay AID778 (Sanford-Burnham Center for Chemical Genomics, 2007).

Screen size: about 96,000 compounds; about 20,000 (21%) were called active.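 How the source made its calls: active means CYP2C19 inhibition above a set limit at 5 µM in the primary screen (cut at about 50% in these data); inactive means the rest.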 Only a sample is shown.

Cytochrome P450 2C19 (Homo sapiens), sequence (P33261 whole entry, looked up): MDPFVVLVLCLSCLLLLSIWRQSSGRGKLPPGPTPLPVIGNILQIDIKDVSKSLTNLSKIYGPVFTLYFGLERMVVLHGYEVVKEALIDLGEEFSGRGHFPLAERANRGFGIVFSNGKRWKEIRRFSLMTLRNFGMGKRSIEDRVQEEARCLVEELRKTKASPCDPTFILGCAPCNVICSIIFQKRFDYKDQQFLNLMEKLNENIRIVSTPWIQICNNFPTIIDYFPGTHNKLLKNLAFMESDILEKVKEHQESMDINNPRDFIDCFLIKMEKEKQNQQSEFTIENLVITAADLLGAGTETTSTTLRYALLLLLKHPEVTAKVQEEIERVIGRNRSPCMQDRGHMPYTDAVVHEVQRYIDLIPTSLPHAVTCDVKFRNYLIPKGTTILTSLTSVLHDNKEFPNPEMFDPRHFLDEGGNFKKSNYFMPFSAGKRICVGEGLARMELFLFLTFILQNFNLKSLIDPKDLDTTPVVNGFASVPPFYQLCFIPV

The assay has as its target Cytochrome P450 2C19 (Homo sapiens) (UniProt P33261). Kind of assay: blockers of cytochrome P450 2C19 activity – biochemical, luminescence, ADME assay, primary screen (AID 778).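 Further: plate controls were negative control wells for no effect and 2.5 mM tranylcypromine positive control for full effect.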 To be noted: CYP2C19 Supersomes, luciferin-H EGE luminescence, 30 min; at 5 µM; hits give high values.
As a reminder, the inhibition is the drop in the measured response relative to a control, in per cent. On to `N/C(Cc1ccc([N+](=O)[O-])cc1)=N\OC(=O)COc1ccc2ccccc2c1`, for which the inhibition is 4.3% (inactive).

As for `O=C(Nc1ccccc1)Nc1ccccc1C(=O)NCc1ccco1`, the inhibition was 79.3% (active).

As for `C=CCn1c(N)c(C(=O)OCC(C)C)c2nc3ccccc3nc21`, the inhibition was 18.5% (inactive).

For the molecule `O=C(CC1Nc2ccccc2NC1=O)Nc1ccccc1` (configuration not stated), the inhibition was 2.9% (inactive).

For the molecule `O=C(Nc1nnc(CCOCCOCCc2nnc(NC(=O)c3ccco3)s2)s1)c1ccco1`, the inhibition is 0.8% (inactive).

`Cc1ccc(C(=O)/C=C/c2c(C)nn(-c3ccccc3)c2Cl)cc1`: the inhibition was 76.2% (active).

Regarding `O=C(Nc1ccccc1Cl)N1CCN(c2ccc3nncn3n2)CC1`, the inhibition is 24.1% (inactive).

With `O=C(CSCc1ccc([N+](=O)[O-])cc1)NCCSCc1ccccc1`, the inhibition was 21.3% (inactive).

With `CCCOc1ccc(Cn2c(O)cc(=O)[nH]c2=O)cc1`, the inhibition is -7.8% (inactive).

On to `C=CCn1c(C2CC(=O)N(c3ccc(C)cc3)C2)nc2ccccc21` (configuration not stated), for which the inhibition was 76.7% (active).

Turning to `O=C(CCS(=O)(=O)c1cccc2nsnc12)N1CCN(c2ccccc2F)CC1`, the inhibition is 45.5% (inactive).

With `COc1ccc(Cl)cc1NC(=O)CN(C)C(=O)CNC(=O)C12CC3CC(CC(C3)C1)C2`, the inhibition is 67.9% (active).

In the case of `CSc1ccc(S(=O)(=O)Nc2cccc(F)c2)cc1`, the inhibition is 99.4% (active).

On to `C=C(C)Cn1c(SCC(=O)NCc2ccco2)nc2sc3c(c2c1=O)CCC3`, for which the inhibition was 7.7% (inactive).

Consider `Cc1cccc(NC(=O)CSc2nnc(NC(=O)CN3CCOCC3)s2)c1`, for which the inhibition is 0.9% (inactive).

For the molecule `CCOC(=O)c1cc(NC(=O)c2cccnc2)cc(C(=O)OCC)c1`, the inhibition is 22.9% (inactive).

As to `COc1ccc(Cn2nnc3c(=O)[nH]c(C4CCN(C(=O)c5ccccc5Cl)CC4)nc32)cc1`, the inhibition is 57.2% (active).

Take `O=C(CC1NCCNC1=O)Nc1ccc(Oc2ccccc2)cc1` (configuration not stated): the inhibition was -0.6% (inactive).

As for `CC(=NCc1ccc2c(c1)OCO2)C1=C(O)c2ccccc2C1=O`, the inhibition is 4.5% (inactive).

As to `Clc1cccc(-c2nc3nc4ccccc4nc3n2Cc2ccco2)c1`, the inhibition was 1.8% (inactive).

Take `COC(=O)c1ccccc1NC(=O)CN(Cc1ccccc1)S(C)(=O)=O`: the inhibition was 17.1% (inactive).

With `CCCCOC(=O)Nc1sc2nc(C)cc(C)c2c1-n1cccc1`, the inhibition was 9.4% (inactive).

Consider `O=C(OC1CCOC1=O)c1ccc(-c2nc3ccccc3s2)s1` (configuration not stated), for which the inhibition is 11.3% (inactive).

On to `CCOC(=O)c1c(NC(=O)c2ccc(N3CCOCC3)c([N+](=O)[O-])c2)sc(C)c1C`, for which the inhibition was 2.9% (inactive).

With `Clc1ccc(-c2cc(COc3ccccc3)no2)cc1Cl`, the inhibition is 10.4% (inactive).

As to `CC(=NCC1CCCO1)c1c(O)[nH]c(=O)[nH]c1=O` (configuration not stated), the inhibition is -7.7% (inactive).

Consider `CCCc1cc(=O)[nH]c(SCc2ccc(C#N)cc2)n1`, for which the inhibition is 65.1% (active).

Turning to `COc1ccc(C)cc1NC(=O)CCC(=O)Nc1nnc(C(F)(F)F)s1`, the inhibition is -1.8% (inactive).

On to `CCOC(=O)C1CCCN(Cc2nc(N)nc(Nc3ccc(C)cc3)n2)C1` (configuration not stated), for which the inhibition is 6.3% (inactive).

Regarding `CC(C)N(c1ccccc1)c1ncnc(NCCC(=O)O)c1[N+](=O)[O-]`, the inhibition is 55% (active).

As for `CC(=O)Nc1ccc(NC(=O)c2sc3nc4c(c(-c5ccc(C)cc5)c3c2N)CCC4)cc1`, the inhibition was -6.7% (inactive).

Consider `CCNC(=O)NC(=O)C(C)OC(=O)c1cc(S(=O)(=O)N2CCCCCC2)ccc1OC` (configuration not stated), for which the inhibition was 66% (active).

In the case of `CCN(CC)CCN1C(=O)C(=O)/C(=C(/O)c2ccc(OC)c(OC)c2)C1c1ccccn1` (configuration not stated), the inhibition is -1.7% (inactive).

For the molecule `COc1cccc2cc(C(C)N(CCCN3CCOCC3)C(=O)Nc3ccc(Cl)cc3)oc12` (configuration not stated), the inhibition was 48.4% (inactive).

Consider `COc1ccc(NC(=O)Cn2c(-c3ccc(OC)cc3)cn(-c3ccc(C)cc3)c2=O)cc1`, for which the inhibition is -4.3% (inactive).

With `O=C(NCCCCc1ccccc1)C1CC(c2ccc([N+](=O)[O-])cc2)=NO1` (configuration not stated), the inhibition was 9.5% (inactive).

On to `CCCOc1cc(C)c(S(=O)(=O)n2nnc3ccccc32)cc1C`, for which the inhibition was -9.4% (inactive).

Consider `CCCn1c(C(O)c2ccc(OCC)cc2)nc2ccccc21` (configuration not stated), for which the inhibition is 90.6% (active).

`CC(C)CCOc1ccc(C(=O)C[N+]2(C)CCOCC2)cc1`: the inhibition was 12% (inactive).

On to `CC(C)(C)c1ccc(NC(=O)NCc2ccco2)cc1`, for which the inhibition was 2% (inactive).

Consider `Cc1ccc(C)c(NS(=O)(=O)c2cc(Br)cnc2N)c1`, for which the inhibition was 61.5% (active).

On to `O=C(/C=C/NNC(=O)c1cccc(Br)c1)c1ccccc1`, for which the inhibition was 76.7% (active).

For the molecule `N#Cc1c(NC(=O)CCCN2C(=O)c3ccccc3C2=O)oc(-c2ccccc2)c1-c1ccccc1`, the inhibition was 24.8% (inactive).

Take `O=C1CCN(C(=O)Nc2ccccc2)N1`: the inhibition was -3.2% (inactive).

Turning to `Cc1ccc(C2CC(c3cccc(Br)c3)n3nc(N)nc3N2)cc1` (configuration not stated), the inhibition was 21.7% (inactive).

Regarding `O=C(CNC(=O)c1ccc(Cl)cc1Cl)NCC(=O)Nc1ccccc1N1CCOCC1`, the inhibition was 20.6% (inactive).

As to `COc1ccc(/C(O)=C2/C(=O)C(=O)N(c3nc(C)c(C)s3)C2c2ccco2)cc1` (configuration not stated), the inhibition was 58.8% (active).

With `COc1cc2c(cc1OC)C(C(=O)NCc1ccco1)C1c3ccccc3CCN1C2=O` (configuration not stated), the inhibition was 10.7% (inactive).

Regarding `O=C(CCCOc1ccccc1)NCc1ccco1`, the inhibition is 36.6% (inactive).

For the molecule `CCn1c(SCC(=O)NCC2CCCO2)nc2cc(S(=O)(=O)N3CCCCC3)ccc21` (configuration not stated), the inhibition was 11% (inactive).

Consider `Nc1ccc(-c2nnc(-c3ccc(-c4ccccc4)cc3)o2)cc1`, for which the inhibition was 25.3% (inactive).

`Cc1cc(C)c(OCC(=O)N/N=C/c2ccco2)c(C)c1`: the inhibition was 41.2% (inactive).

With `CC1(C)NC(=O)N(CCOc2cccc(Oc3ccccc3)c2)C1=O`, the inhibition is 42.5% (inactive).

`Cn1c(SCC(=O)Nc2cccc(O)c2)nnc1-c1ccc(S(=O)(=O)N2CCOCC2)cc1`: the inhibition is 2.3% (inactive).

Consider `O=C(COC(=O)c1ccc2c(c1)OCCO2)NCc1ccccc1`, for which the inhibition is 6.9% (inactive).

Consider `COc1ccc(-c2cc(C(F)(F)F)nc(NCc3cccnc3)n2)cc1`, for which the inhibition is 73.4% (active).

For `CC1C/C(=N/NC(=O)c2cccs2)CC(C)(C)C1` (configuration not stated), the inhibition is 41.9% (inactive).

For `CN1C(=O)C(CC(N)=O)N(NC(=O)c2ccc(Cl)cc2)C1=S` (configuration not stated), the inhibition was -7.8% (inactive).

`CC(C)Oc1ccc(C2NC(=O)NC2=O)cc1` (configuration not stated): the inhibition was -16.7% (inactive).

Consider `Cc1cccc(CSc2nnc(NC(=O)CSc3nnc(C)s3)s2)c1`, for which the inhibition is 20.2% (inactive).

For the molecule `Cc1cc(C(F)(F)F)n2ncc(-c3ccccc3)c2n1`, the inhibition was 21.2% (inactive).

`Clc1ccc(-c2nnc(-c3ccccc3)nc2N2CCSCC2)cc1`: the inhibition was 72% (active).

With `COCCNC(=S)c1ccc(OC)cc1`, the inhibition is 18% (inactive).

Consider `O=S(=O)(c1ccc(Br)cc1)c1nc(-c2ccccc2)oc1NCc1cccnc1`, for which the inhibition is 18.4% (inactive).

With `Cc1ccc(C(=O)N/C(=C/C=C/c2ccccc2)C(=O)NCc2ccco2)cc1`, the inhibition is 50.8% (active).

For the molecule `Cc1ccc(N(NC(=O)C(C)(C)O)C(=O)c2ccccc2)cc1C`, the inhibition is 14.9% (inactive).

On to `CCc1nc(C)cn1S(=O)(=O)c1cc(OC)c(C)cc1C`, for which the inhibition is 45.7% (inactive).

For the molecule `CCOC(=O)c1c(NC(=O)CCCN2CCOCC2)sc2c1CC(C)(C)OC2`, the inhibition is 9.3% (inactive).

In the case of `O=C(CCc1ccccc1)Nc1cccc(-c2nnc(-c3ccco3)o2)c1`, the inhibition was 18.2% (inactive).

For `O=C1C=C(NCCNc2c(F)c(F)c(CO)c(F)c2F)CCC1`, the inhibition is 4.9% (inactive).

On to `COc1ccc(-c2nnc(SCC(=O)NC3CCCCC3)o2)cc1OC`, for which the inhibition is 56.3% (active).

In the case of `Fc1ccccc1COc1ccccc1CNCc1ccncc1`, the inhibition was 96.3% (active).

For the molecule `Cc1cc(C)nc(SCc2nnc(SCC(=O)OC3CCCCC3)o2)n1`, the inhibition is 32.2% (inactive).

As to `COc1ccc(N2C(=O)C3CCCN3C2c2cccc(OC)c2)cc1` (configuration not stated), the inhibition is 30.1% (inactive).

Take `Cc1nn(C)c(Oc2ccc(Cl)cc2)c1C=O`: the inhibition is 27.7% (inactive).

Take `Cc1ccc(-n2c(=O)c(C#N)cc3c(=O)n4ccccc4nc32)cc1C`: the inhibition is 6.5% (inactive).

`CCC(c1nnnn1Cc1ccco1)N(CCc1ccccc1)Cc1cc2cccc(C)c2[nH]c1=O` (configuration not stated): the inhibition was 38.3% (inactive).

Turning to `Cc1c(Cl)c([N+](=O)[O-])nn1Cc1ccc(C(=O)N/N=C\c2cc(Cl)ccc2O)o1`, the inhibition was 31.1% (inactive).

Turning to `Cc1ccnc(N2C(=O)c3ccccc3C2Nc2ccc3c(c2)OCCO3)c1` (configuration not stated), the inhibition is 93.2% (active).

On to `O=C1c2cccnc2C(Nc2ccc(S(=O)(=O)N3CCCCCC3)cc2)N1Cc1ccccc1` (configuration not stated), for which the inhibition was 40.6% (inactive).

For `Cc1ccc(-c2nc(CS(=O)CC(=O)N3CCN(c4ncccn4)CC3)c(C)o2)cc1` (configuration not stated), the inhibition is 24.1% (inactive).

Regarding `O=C(NCCN=C1NS(=O)(=O)c2ccccc21)c1ccc(S(=O)(=O)N2CCOCC2)cc1`, the inhibition is -2% (inactive).

Consider `CSc1ccc(NC(=O)N2CC(C)OC(C)C2)cc1` (configuration not stated), for which the inhibition is 14.4% (inactive).

Take `Cc1ccc(C(c2nnnn2C(C)(C)C)N2CCc3ccccc3C2)cc1` (configuration not stated): the inhibition is 14.4% (inactive).

For the molecule `COc1ccc2c(c1)CCc1c(C(=O)N3CCCC3)noc1-2`, the inhibition is 4.9% (inactive).

Turning to `O=c1/c(=C/c2ccc(CNS(=O)(=O)c3ccccc3)o2)sc2n1CCN=2`, the inhibition was 52.4% (active).

In the case of `COc1ccc(NC(=O)NC2CC3CCCC(C2)N3Cc2ccccc2)cc1` (configuration not stated), the inhibition is 0.4% (inactive).

`O=C(Nc1ccccc1)c1ccccc1NC(=O)C(F)(F)F`: the inhibition is 33.4% (inactive).

`CCCOC(=O)C1=C(C)NC2=C(C(=O)C(C(=O)OC)C(C)C2)C1c1ccc(N(C)C)cc1` (configuration not stated): the inhibition was 3.6% (inactive).

For `COc1nc(N=C(N)N)nc2c(C)cccc12`, the inhibition is -8.7% (inactive).

In the case of `COc1ccc(CCN(C)C(=O)C2CCCN(Cc3ccc(OC)c(OC)c3)C2)cc1OC` (configuration not stated), the inhibition was 13.3% (inactive).

Turning to `CCCC(C(=O)N1CCOCC1)N1C(=O)C2C3C=CC(C3)C2C1=O` (configuration not stated), the inhibition is -3.8% (inactive).

`O=C(Cc1ccccc1)n1nc(-c2ccccc2)nc1NCc1ccco1`: the inhibition was 15.9% (inactive).

`CCCC(O)(c1ccc(OC)cc1)C(CN(C)C)c1ccccc1` (configuration not stated): the inhibition is -13.2% (inactive).

`CCOC(=O)c1nc(N)sc1C(=O)OCC`: the inhibition was -0.6% (inactive).

In the case of `COc1cc(C2C(C#N)=C(N)Oc3n[nH]c(-c4ccccn4)c32)cc(OC)c1OC` (configuration not stated), the inhibition was 1.9% (inactive).

As for `COc1nc(NCc2ccc(Cl)cc2)nc(OC)n1`, the inhibition was 58.5% (active).
